# Bioassay records: PubChem BioAssay, Broad Institute
# RAD54 branch: RAD54 (human) branch migration inhibition. Q92698. RAD54 Holliday junction branch migration, FAM/BHQ fluorescence. inhibition, % at 10.4 µM. 360,000 tested, 0.14% active. AID 602329;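 active = mean normalized replicate activity at least 40 and at least half of replicates scoring 40 or more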;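 note: inhibitors cause a drop in the FAM fluorescence signal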
# PvdQ acylase: P. aeruginosa PvdQ acylase inhibition; AID 488965; 340,000 tested, 0.063% active; purified PvdQ acylase, fluorescence plate reader; inhibition, % at 10 µM; in the data active = inhibition above about 30%, passing the limit was not always enough
# dFosB act-1: mouse delta FosB homodimer activation; P13346; purified delta FosB, TAMRA-CDK5 oligo fluorescence polarization; percent of positive-control signal above neutral wells; activation, % at 25 µM; 340,000 tested, 0.99% active;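 active = mean activation above about 17%, with every replicate also reaching it, limit read from the data, passing the limit was not always enough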
# Target sequence (P13346 whole entry, looked up): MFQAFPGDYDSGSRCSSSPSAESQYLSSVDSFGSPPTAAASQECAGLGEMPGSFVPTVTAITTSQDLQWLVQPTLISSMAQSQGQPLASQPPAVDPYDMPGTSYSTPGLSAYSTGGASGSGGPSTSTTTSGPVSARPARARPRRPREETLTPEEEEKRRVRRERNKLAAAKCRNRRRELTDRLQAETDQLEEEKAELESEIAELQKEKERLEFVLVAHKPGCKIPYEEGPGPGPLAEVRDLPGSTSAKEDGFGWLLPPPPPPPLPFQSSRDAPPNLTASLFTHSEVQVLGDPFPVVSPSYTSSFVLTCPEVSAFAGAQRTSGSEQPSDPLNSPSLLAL
# CFTR F508del cor: correctors of CFTR F508del function in bronchial epithelial cells | CFBE cells, YFP halide quenching; stimulated with forskolin plus potentiator P3; % fluorescence drop versus neutral controls | activity (quench increase), % at 7.58 µM | 350,000 tested, 0.36% active | AID 720511;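 active = mean added fluorescence quench of at least 8% versus neutral control, with both replicates also reaching 8%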;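 note: cells transiently co-express mutant CFTR-F508del with the halide-sensitive YFP; corrector assay measuring rescue of mutant channel to the surface after 24 h compound exposure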
# Glyco luc inh: blocks N-linked glycosylation in D54 reporter cells; AID 588692; 360,000 tested, 0.23% active; reporter increase, % at 12.5 µM; D54 ERlucT glycosylation luciferase reporter, 24 h; percent of 100 nM tunicamycin response;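 active = mean luciferase reporter signal, scaled so untreated is 0 and the glycosylation-blocking control 100, at or above a set limit in every replicate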;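 note: luciferase carries N-glycosylation sites so blocking glycosylation raises the light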
# RAD52 anneal inh: inhibitors of human RAD52 DNA annealing; P43351; recombinant RAD52 DNA annealing, FRET fluorescence; inhibition, % at 18.7 µM; 360,000 tested, 0.46% active; AID 651710;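 active = every replicate showing at least 50% inhibition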
# dFosB act-2: enhances mouse delta FosB homodimer binding to DNA. activation, % at 24.9 µM. 2,400 tested, under 10 active. shares compounds with dFosB act-1. purified delta FosB, TAMRA-CDK5 oligo fluorescence polarization; normalised: neutral wells 0, positive control 100. AID 588690;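 active = highest replicate activation at or above 34% and every replicate reaching that threshold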;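 note: higher polarization means more probe DNA bound by delta FosB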
# Hits are given with their value; – = inactive; · = not tested or not shown. Most compounds without a hit are left out; they make up all but 1.5% or so of the library.
SMILES,RAD54 branch,PvdQ acylase,dFosB act-1,CFTR F508del cor,Glyco luc inh,RAD52 anneal inh,dFosB act-2
O=C(Nc1ccc(Oc2ccc3c(c2)C(=O)N(c2ccc(O)cc2)C3=O)cc1)c1cccs1,·,–,61,·,–,·,–
Cc1nc(NC(=O)c2ccc(-c3cc4ccccc4oc3=O)cc2)ccc1Br,·,–,–,·,–,·,·
COC(=O)c1c(CC[C@@H](CO)NC(=O)N[C@H](Cn2cc(Cc3ccccc3)nn2)C(C)C)oc(C(C)=O)c1C(=O)OC,·,·,·,–,·,–,·
O=C(Nc1nc2c(s1)CN(Cc1ccccc1)CC2)c1cccc(S(=O)(=O)N2CCc3ccccc32)c1,–,–,74,·,–,·,–
CCOc1ccc(Br)cc1C(=O)Nc1ccc(C(=O)NCC(C)C)cc1,·,–,73.8,·,114.9,·,–
Cc1ccc2c(C)c(C(=O)Nc3ccc(S(N)(=O)=O)cc3)oc2c1C,–,–,48.3,–,–,–,–
COc1ccccc1N1CCN(S(=O)(=O)c2ccc(-c3ccc(=O)[nH]n3)o2)CC1,·,–,–,–,–,–,·
O=C(Nc1ccc(F)cc1)N[C@H]1C=C[C@H](CC(=O)N2CCOCC2)O[C@@H]1CO,–,·,·,–,·,–,·
Cc1cccc(C(=O)N/N=C2\CS(=O)(=O)N(C)c3ccsc32)c1,–,–,26,–,–,–,–
O=C(C[C@H]1CC[C@H](NC(=O)Nc2cccc(F)c2)[C@H](CO)O1)NCC1CC1,–,·,·,–,·,–,·
COc1ccc(NC(=O)Nc2ccc(N3CCOCC3)c3nonc23)c(OC)c1,·,–,26,–,–,–,–
C/C=C/c1cnc2c(c1)C(=O)N([C@@H](C)CO)C[C@H](C)[C@@H](CN(C)C(=O)C1CCC1)O2,·,·,·,–,·,·,·
Cc1cc(OCC(=O)N2CCN(c3cccc(Cl)c3)CC2)c2c(C)c(C)c(=O)oc2c1,–,–,39,–,–,–,–
c1ccc(-c2nnc(-c3ccco3)o2)cc1,–,–,–,·,–,·,·
COc1cc(/C=C2\SC(=O)N(CC(=O)Nc3cccc(C)c3)C2=O)ccc1OC(C)C(=O)O (stereo unspecified),–,–,–,·,–,–,·
COc1ccc(/C=N/NC(=O)c2ccc(Cl)cc2)cc1Cn1cc(Cl)cn1,·,–,40,·,–,–,–
CC(C)Cn1c(=O)c(C(=O)Nc2ccccc2S(N)(=O)=O)c(O)c2ccccc21,–,–,–,–,–,–,·
CCCNC(=O)C[C@H]1CC[C@@H]2[C@H](COC[C@@H](O)CN2Cc2ccc(Cl)c(Cl)c2)O1,–,·,·,–,·,–,·
O=C(N/N=C/c1cccnc1)c1cccc(S(=O)(=O)Nc2cccc(Cl)c2)c1,–,–,30.7,–,–,–,–
COc1ccc(CNCCC(c2ccc(F)cc2)c2ccc(OC)cc2)cc1 (stereo unspecified),·,–,21,·,–,·,–
O=C(CC1S/C(=N/N=C/c2cccs2)NC1=O)Nc1ccccc1F (stereo unspecified),·,–,32,–,–,–,–
Cc1ccc(NC(=O)c2nnn(CC(=O)Nc3ccc4c(c3)OCO4)c2N)cc1C,–,–,46,–,–,–,–
O=C(C[C@H]1CC[C@H]2[C@@H](COC[C@H](O)CN2C(=O)c2ccc(F)cc2)O1)N1CCOCC1,–,·,·,–,·,–,·
CCC(=O)N(C)C[C@@H]1Oc2cc(-c3cncnc3)ccc2S(=O)(=O)N([C@@H](C)CO)C[C@H]1C,–,·,·,–,·,–,·
C[C@@H]1NC(=O)[C@H](CCC(N)=O)NC(=O)c2cc([N+](=O)[O-])cc(I)c2NCCC[C@@H](C(N)=O)NC1=O,–,–,–,–,–,–,·
SMILES,RAD54 branch,PvdQ acylase,dFosB act-1,CFTR F508del cor,Glyco luc inh,RAD52 anneal inh,dFosB act-2
Cc1cccc(OCC(=O)N/N=C\C=C\c2ccc3c(c2)OCO3)c1C,–,–,38.1,·,–,·,–
COc1cccc(NC(=O)C[C@@H]2CC[C@@H]3[C@@H](COc4ccc(NC(=O)C5CCCC5)cc4C(=O)N3C)O2)c1,·,·,·,–,·,–,·
CO[C@@H]1CN(C)C(=O)c2cc(NC(=O)Nc3ccccc3)ccc2OC[C@@H](C)N(CC2CC2)C[C@H]1C,–,·,·,–,·,–,·
Cc1ccc2nc(SCC(=O)Nc3ccc4sc(C)nc4c3)c(C#N)cc2c1,–,–,25.0,·,33.3,·,–
O=C(Cc1ccc(-n2c(=O)c3sccc3n(CC(=O)Nc3ccccc3F)c2=O)cc1)NCc1ccco1,·,–,52.4,–,–,–,–
CC(C)[C@H](C)NC(=O)N(C)C[C@H]1OCc2ccccc2-c2c(n(C)c3ccccc23)C(=O)N([C@H](C)CO)C[C@H]1C,–,·,·,–,·,–,·
CC12CCC(CC1O)C2C(=O)O (stereo unspecified),·,·,·,8.2,–,–,·
O=C(N/N=C/c1ccncc1)c1cccc(S(=O)(=O)Nc2ccc(Cl)cc2)c1,·,–,45.4,–,–,–,–
CCOc1cccc(-c2c(C(=O)N/N=C/c3ccc(C)s3)nnn2-c2nonc2N)c1,–,–,–,–,–,–,·
NC(=O)c1nc[nH]c1C(=O)Nc1cccc(NC(=O)c2cccc(C(F)(F)F)c2)c1,–,–,27,–,–,–,–
c1ccc(-c2ccc(C3=Nn4c(nnc4-c4cc(-c5ccccc5)n[nH]4)SC3)cc2)cc1,–,–,–,–,–,–,·
CCc1ccc(NC(=O)CCCNC(=O)Cn2cnc3sc(C)c(C)c3c2=O)cc1,·,–,32,–,–,–,–
O=c1c2c(O)cc(O)cc2oc2c(O)ccc(O[C@H]3O[C@@H](CO)[C@H](O)[C@@H](O)[C@@H]3O)c12,–,–,17,–,–,–,–
Cc1ccc(S(=O)(=O)NCc2ccccc2)cc1C(=O)N1CCCCC1,–,–,–,–,–,–,·
CCOc1cccc2sc(N(CCCN(C)C)C(=O)c3ccc(S(=O)(=O)N(C)Cc4ccccc4)cc3)nc12,–,–,24,–,–,–,–
CCCOc1ccc(C(=O)CCC(=O)OCC(=O)Nc2ccc(OCC)cc2)cc1,·,·,·,–,·,–,·
C[C@@H]1CN([C@H](C)CO)C(=O)c2cc(-c3ccncc3)cnc2O[C@@H]1CN(C)C(=O)C1CCC1,·,·,·,–,·,·,·
N#C/C(=C/c1cn(-c2ccccc2)nc1-c1cccc(OCc2ccc(F)cc2)c1)C(=O)NCCCn1ccnc1,·,–,35,·,–,·,–
CCN(CC)CCn1c2ccccc2c2cnc(N)c(C#N)c21,·,–,62,·,–,·,–
Cc1nnc(NC(=O)c2cccc(S(=O)(=O)N3CCc4ccccc43)c2)s1,–,–,–,·,–,·,·
CO[C@H]1CN(C)C(=O)c2cc(NC(C)=O)ccc2OC[C@@H](C)N(Cc2ccccc2F)C[C@H]1C,–,·,·,–,·,–,·
COc1ccc(/C=N/NC(=O)c2ccc(NC(C)=O)cc2)cc1COc1ccc(F)cc1F,–,–,68,–,–,–,–
O=C(N/N=C/c1cc([N+](=O)[O-])ccc1Cl)c1ccc2nc[nH]c2c1,–,–,35,·,–,·,–
COc1cccc(C(=O)Nc2ccc3c(c2)OC[C@@H](C)N(CC2CC2)C[C@@H](C)[C@H](OC)CN(C)C3=O)c1,–,·,·,–,·,–,·
COc1ccc(S(=O)(=O)N(C)C[C@@H]2Oc3ncc(-c4ccncc4)cc3C(=O)N([C@@H](C)CO)C[C@@H]2C)cc1,–,·,·,–,·,–,·
COc1ccccc1NC(=O)c1ccc(NC(=O)Cc2n[nH]c(=O)c3ccccc23)cc1,–,–,25,–,–,–,–
